The text below walks through data of PubChem BioAssay AID633 (Emory University Molecular Libraries Screening Center, 2007).

Hit rate of the full screen: of about 86,000 compounds, about 1,100 (1.3%) were called active.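 The calls were made as follows: active = compounds whose percent inhibition of the receptor-coactivator binding signal exceeds about 50% in the single-dose screen (limit read from the data); inactive = the rest.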 Shown is part of a subset that was picked to be rich in actives.

The target of the assay is Estrogen receptor beta (Homo sapiens) (UniProt Q92731). In words: blockers of coactivator peptide binding to ERβ – biochemical, TR-FRET, ERβ LBD, SRC-1 peptide, primary screen (AID 633).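 Also: 0% = receptor plus peptide wells without compound and 100% = peptide-only wells.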 The following applies: TR-FRET ER-beta LBD / SRC1-Cy5 peptide binding; at 25.6 µM; active compounds read high; receptor agonist-loaded with 1 µM estradiol. (In general: In TR-FRET formats the signal depends on donor and acceptor labels being close together.)
Sequence of Estrogen receptor beta (Homo sapiens) (Q92731 whole entry, looked up, the tested form may be a part): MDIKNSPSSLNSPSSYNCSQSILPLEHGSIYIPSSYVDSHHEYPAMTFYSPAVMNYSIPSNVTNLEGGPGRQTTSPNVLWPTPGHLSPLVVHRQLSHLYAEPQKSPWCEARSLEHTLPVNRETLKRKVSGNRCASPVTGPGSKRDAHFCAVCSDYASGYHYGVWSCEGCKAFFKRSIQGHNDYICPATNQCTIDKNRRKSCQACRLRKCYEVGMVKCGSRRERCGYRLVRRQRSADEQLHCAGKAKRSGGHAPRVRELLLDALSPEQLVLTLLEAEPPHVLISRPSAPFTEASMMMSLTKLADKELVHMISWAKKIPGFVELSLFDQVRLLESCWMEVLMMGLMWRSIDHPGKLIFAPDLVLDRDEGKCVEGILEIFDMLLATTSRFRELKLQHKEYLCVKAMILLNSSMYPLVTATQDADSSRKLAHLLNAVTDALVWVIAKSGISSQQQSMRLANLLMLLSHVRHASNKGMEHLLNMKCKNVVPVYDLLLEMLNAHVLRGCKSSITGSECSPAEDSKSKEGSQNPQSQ
By inhibition is commonly meant the relative decrease from the control value, in per cent. Turning to `CC(C)n1c(-c2cccs2)nc2ccccc21`, the inhibition was -10.4% (inactive).

Take `COC(=O)CSc1snnc1-c1ccc(Cl)c(Cl)c1`: the inhibition was -8.59% (inactive). As for `Cc1nc2c(c(=O)n1Cc1ccco1)c1nc3ccccc3nc1n2Cc1ccccc1`, the inhibition is 59.7% [fluorescence artefact?] (active).

As for `O=C(Cc1ccc(-n2c(=O)c3sccc3n(Cc3ccc(F)cc3)c2=O)cc1)NCc1ccco1`, the inhibition was 21.4% (inactive). For `CCNCCC(=O)N1c2ccccc2Sc2ccc(NC(=O)OCC)cc21`, the inhibition is -17.8% (inactive).

As for `COC(=O)c1cnn2c(C(F)(F)F)cc(-c3ccco3)nc12`, the inhibition was 58.5% (active).

As for `CCC(=O)NC(Nc1nc2ccc(C)cc2s1)(C(=O)OC)C(F)(F)F` (stereo not given), the inhibition is 9.59% (inactive). For `CC(C)(O)C(=O)NN(C(=O)c1ccccc1)c1cccc(Br)c1`, the inhibition is -3.36% (inactive). Consider `COc1ccc(-c2nnc(SCC(=O)c3ccco3)n2-c2ccccc2)cc1`, for which the inhibition was 7.14% (inactive). As to `Cc1ccc2[nH]c(=O)c(-c3nc4c(C)cccn4c3NCc3ccco3)cc2c1`, the inhibition was 56.9% [fluorescence artefact?] (active). Consider `O=C(NCc1cn2ccsc2n1)Nc1ccc(Cl)cc1`, for which the inhibition is -3.46% (inactive). As to `Cc1ccc(-n2ccc(=O)c(C(=O)O)n2)cc1`, the inhibition was -4.61% (inactive). On to `O=C(/C=C/c1ccc(Cl)cc1Cl)c1cccnc1`, for which the inhibition was 23.9% (inactive).

For the molecule `COC(=O)C1=C(C(=O)c2ccc(C)cc2)C(c2ccccc2)n2nnnc2N1` (stereo not given), the inhibition is -1.03% (inactive). As to `c1ccc2c(-c3nn4nnnc4c4ccccc34)cccc2c1`, the inhibition is -6.58% (inactive). In the case of `COc1ccc(-c2noc(-c3ccc(C)cc3)n2)cc1`, the inhibition is -3.86% (inactive). The result for `O=C(Nc1nccs1)c1cc(S(=O)(=O)N2CCOCC2)c(Cl)cc1Cl` reads -7.67% (inactive); that for `COc1ccc(Cl)cc1C(=O)Nc1ccc(N(C)C(C)=O)cc1`, 3.01% (inactive); that for `O/N=C1\CC2(Cc3nonc31)OCCO2`, 23% (inactive). For `Cc1nn(C)cc1CNC(=O)Nc1ccc(Cl)cc1`, the inhibition was -6.02% (inactive). In the case of `COC(=O)c1cccc(NC(=O)CSc2nc(C)cc(=O)[nH]2)c1` it was 50.1% [fluorescence artefact?] (active); in that of `CCC(C(=O)NCc1ccc(OC)cc1)n1nc(C)n2c(cc3occc32)c1=O` (stereo not given), -7.78% (inactive); in that of `CC(C)CCSc1ncnc2c1oc1nc3c(cc12)COC(C)(C)C3`, 54.5% [fluorescence artefact?] (active). The result for `Nc1ccc(-c2nnc(-c3ccc(-c4ccccc4)cc3)o2)cc1` reads 19.9% (inactive); that for `CCOC(=O)CSc1nc2sc3c(c2c(=O)[nH]1)CC(C)(C)OC3`, -8.89% (inactive).
